What all share (experiment): DAPPL (digital affinity profiling via proximity ligation, sequencing); 10 mM Tris-HCl pH 7.5, 50 mM NaCl, 1 mM DTT, 4% glycerol, room temperature, 30 min; GST-TFs on glutathione beads, 16-mer random dsDNA library, 0.1% formaldehyde crosslink after washing; high values mean tight binding
One test concerns the target T1, FLI1 (Homo sapiens, UniProt Q01543 1-452).
T1 sequence: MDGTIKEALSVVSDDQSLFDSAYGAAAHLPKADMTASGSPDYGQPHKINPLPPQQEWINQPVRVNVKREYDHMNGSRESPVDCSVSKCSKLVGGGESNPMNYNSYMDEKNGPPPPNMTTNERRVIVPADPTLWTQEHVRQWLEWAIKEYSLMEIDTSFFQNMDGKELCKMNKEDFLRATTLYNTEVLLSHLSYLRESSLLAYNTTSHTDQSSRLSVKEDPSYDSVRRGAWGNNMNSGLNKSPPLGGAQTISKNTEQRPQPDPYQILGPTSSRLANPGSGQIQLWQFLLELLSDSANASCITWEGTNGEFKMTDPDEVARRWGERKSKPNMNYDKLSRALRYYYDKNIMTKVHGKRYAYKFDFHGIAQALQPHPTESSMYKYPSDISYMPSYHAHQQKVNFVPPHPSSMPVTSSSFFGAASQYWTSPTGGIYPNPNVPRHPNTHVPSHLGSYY
The note with it: protein: recombinant; tags: N-terminal GST; dsDNA, one strand shown. The essentials: (§1)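 Sequencing on an Illumina NextSeq500 followed washing, crosslinking with 0.1% formaldehyde, proximity ligation (BsaI/T4 ligase, 1 h, 37 °C) and PCR amplification of pools that had been incubated for 30 min at room temperature with 200 nmole of a random double-stranded 16-mer DNA library in Tris/NaCl/DTT/glycerol buffer. Each pool held DNA-barcoded human transcription factors, expressed in yeast as GST fusions and captured on glutathione beads, plus a tag-only sample. Binding signal is a hexamer's read frequency for a factor divided by its frequency in the tag-only sample.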

For another test, the target named is T2, ELK1 (Homo sapiens, UniProt P19419 1-428).
T2 sequence: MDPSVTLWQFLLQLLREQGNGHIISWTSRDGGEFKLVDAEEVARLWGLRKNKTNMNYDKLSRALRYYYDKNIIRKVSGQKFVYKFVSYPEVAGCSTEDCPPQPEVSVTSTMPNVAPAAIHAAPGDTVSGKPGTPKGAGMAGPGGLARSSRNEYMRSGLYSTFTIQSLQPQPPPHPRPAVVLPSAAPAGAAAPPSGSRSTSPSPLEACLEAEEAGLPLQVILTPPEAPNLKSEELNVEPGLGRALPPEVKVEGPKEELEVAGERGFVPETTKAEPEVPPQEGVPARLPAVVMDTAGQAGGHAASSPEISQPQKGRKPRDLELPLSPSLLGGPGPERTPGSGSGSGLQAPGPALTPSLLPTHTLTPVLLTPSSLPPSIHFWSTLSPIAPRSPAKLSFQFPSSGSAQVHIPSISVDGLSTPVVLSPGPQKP
The note with it: protein: recombinant; tags: N-terminal GST; dsDNA, one strand shown. The essentials:
as §1

In the next test the target is T3, GABPA (Homo sapiens, UniProt Q06546 1-454).
T3 sequence: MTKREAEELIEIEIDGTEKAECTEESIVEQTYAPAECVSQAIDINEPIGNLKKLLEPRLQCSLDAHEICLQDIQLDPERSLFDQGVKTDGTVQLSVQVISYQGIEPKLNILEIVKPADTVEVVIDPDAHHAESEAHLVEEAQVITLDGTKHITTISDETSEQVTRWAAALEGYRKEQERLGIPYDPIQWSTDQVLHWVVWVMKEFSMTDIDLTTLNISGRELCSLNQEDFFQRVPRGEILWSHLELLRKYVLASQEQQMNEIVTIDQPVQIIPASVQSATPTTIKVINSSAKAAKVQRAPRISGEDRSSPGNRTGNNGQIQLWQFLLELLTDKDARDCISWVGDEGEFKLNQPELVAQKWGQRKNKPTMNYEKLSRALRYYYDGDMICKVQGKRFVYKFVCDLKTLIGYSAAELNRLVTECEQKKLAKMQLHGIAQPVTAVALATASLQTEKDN
The note with it: protein: recombinant; tags: N-terminal GST; dsDNA, one strand shown. A digest of the protocol:
as §1

Another test deals with T4, ERG (Homo sapiens, UniProt P11308 1-479).
T4 sequence: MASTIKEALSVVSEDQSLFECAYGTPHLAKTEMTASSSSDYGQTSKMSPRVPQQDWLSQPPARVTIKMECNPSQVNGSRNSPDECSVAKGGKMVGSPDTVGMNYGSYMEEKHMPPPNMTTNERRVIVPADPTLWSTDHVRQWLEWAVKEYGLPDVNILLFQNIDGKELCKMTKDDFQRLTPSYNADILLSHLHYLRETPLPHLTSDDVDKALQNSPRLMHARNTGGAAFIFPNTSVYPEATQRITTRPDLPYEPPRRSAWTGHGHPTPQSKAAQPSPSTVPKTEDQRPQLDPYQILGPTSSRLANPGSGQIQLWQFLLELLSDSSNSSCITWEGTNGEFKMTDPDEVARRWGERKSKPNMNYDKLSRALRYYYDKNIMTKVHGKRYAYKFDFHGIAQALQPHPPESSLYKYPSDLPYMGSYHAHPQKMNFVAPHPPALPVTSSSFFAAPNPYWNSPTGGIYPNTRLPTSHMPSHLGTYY
The note with it: protein: recombinant; tags: N-terminal GST; dsDNA, one strand shown. A digest of the protocol:
as §1

The next test concerns the target ELF1 (Homo sapiens, UniProt P32519 1-619). The note with it: protein: recombinant; tags: N-terminal GST; dsDNA, one strand shown. A digest of the protocol:
as §1

The next test concerns the target T5, EHF (Homo sapiens, UniProt Q9NZC4 1-300).
T5 sequence: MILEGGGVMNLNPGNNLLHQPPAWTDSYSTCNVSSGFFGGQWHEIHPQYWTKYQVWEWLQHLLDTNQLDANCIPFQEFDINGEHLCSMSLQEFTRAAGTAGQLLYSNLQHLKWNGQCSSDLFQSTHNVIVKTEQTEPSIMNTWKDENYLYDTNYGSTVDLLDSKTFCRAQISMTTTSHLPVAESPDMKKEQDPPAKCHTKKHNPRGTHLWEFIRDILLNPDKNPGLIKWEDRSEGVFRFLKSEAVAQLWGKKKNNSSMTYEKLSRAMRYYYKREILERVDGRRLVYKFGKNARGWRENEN
The note with it: protein: recombinant; tags: N-terminal GST; dsDNA, one strand shown. The essentials:
as §1

For the next test, the target named is SPI1 (Homo sapiens, UniProt P17947 1-270). The note with it: protein: recombinant; tags: N-terminal GST; dsDNA, one strand shown. The essentials:
as §1

In another test the target is SPIB (Homo sapiens, UniProt Q01892 1-262). The note with it: protein: recombinant; tags: N-terminal GST; dsDNA, one strand shown. A digest of the protocol: as §1
The target in another test is T6, ELK3 (Homo sapiens, UniProt P41970 1-407).
T6 sequence: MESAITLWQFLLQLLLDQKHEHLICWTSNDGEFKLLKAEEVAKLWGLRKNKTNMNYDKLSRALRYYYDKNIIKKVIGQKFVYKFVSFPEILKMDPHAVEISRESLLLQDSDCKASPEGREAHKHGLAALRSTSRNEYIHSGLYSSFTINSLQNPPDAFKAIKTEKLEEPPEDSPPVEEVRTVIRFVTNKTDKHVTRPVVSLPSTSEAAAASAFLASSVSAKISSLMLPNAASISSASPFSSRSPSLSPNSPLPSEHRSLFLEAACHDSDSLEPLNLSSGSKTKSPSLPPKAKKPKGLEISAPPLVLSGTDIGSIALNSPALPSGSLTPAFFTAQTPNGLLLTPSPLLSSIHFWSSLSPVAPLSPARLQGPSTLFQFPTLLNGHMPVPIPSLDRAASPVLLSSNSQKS
The note with it: protein: recombinant; tags: N-terminal GST; dsDNA, one strand shown. The essentials:
as §1

Another test has as its target T7, FEV (Homo sapiens, UniProt Q99581 1-238).
T7 sequence: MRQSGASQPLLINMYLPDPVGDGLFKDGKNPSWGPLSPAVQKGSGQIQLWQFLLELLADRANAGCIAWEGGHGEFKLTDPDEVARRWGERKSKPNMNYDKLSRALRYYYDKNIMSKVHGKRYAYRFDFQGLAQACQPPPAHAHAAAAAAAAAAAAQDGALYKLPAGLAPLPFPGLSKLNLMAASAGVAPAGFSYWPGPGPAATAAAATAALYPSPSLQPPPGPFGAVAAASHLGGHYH
The note with it: protein: recombinant; tags: N-terminal GST; dsDNA, one strand shown. A digest of the protocol:
as §1

In a further test the target is ETV5 (Homo sapiens, UniProt P41161 1-510). The note with it: protein: recombinant; tags: N-terminal GST; dsDNA, one strand shown. A digest of the protocol: as §1
In a further test the target is HSF1 (Homo sapiens, UniProt Q00613 1-529). The note with it: protein: recombinant; tags: N-terminal GST; chain copies: 3; dsDNA, one strand shown. A digest of the protocol:
as §1

The next test addresses T8, SPIC (Homo sapiens, UniProt Q8N5J4 1-248).
T8 sequence: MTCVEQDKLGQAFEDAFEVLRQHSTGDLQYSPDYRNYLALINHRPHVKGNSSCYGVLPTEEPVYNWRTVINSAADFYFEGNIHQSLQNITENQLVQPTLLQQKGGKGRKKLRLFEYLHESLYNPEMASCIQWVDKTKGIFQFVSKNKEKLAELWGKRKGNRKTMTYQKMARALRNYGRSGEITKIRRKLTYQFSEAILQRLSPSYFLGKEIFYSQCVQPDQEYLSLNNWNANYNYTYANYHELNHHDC
The note with it: protein: recombinant; tags: N-terminal GST; dsDNA, one strand shown. The essentials: as §1

Another test deals with ELF4 (Homo sapiens, UniProt Q99607 1-663). The note with it: protein: recombinant; tags: N-terminal GST; dsDNA, one strand shown. A digest of the protocol: as §1
Another test has as its target T9, ELK4 (Homo sapiens, UniProt P28324-2 1-405).
T9 sequence: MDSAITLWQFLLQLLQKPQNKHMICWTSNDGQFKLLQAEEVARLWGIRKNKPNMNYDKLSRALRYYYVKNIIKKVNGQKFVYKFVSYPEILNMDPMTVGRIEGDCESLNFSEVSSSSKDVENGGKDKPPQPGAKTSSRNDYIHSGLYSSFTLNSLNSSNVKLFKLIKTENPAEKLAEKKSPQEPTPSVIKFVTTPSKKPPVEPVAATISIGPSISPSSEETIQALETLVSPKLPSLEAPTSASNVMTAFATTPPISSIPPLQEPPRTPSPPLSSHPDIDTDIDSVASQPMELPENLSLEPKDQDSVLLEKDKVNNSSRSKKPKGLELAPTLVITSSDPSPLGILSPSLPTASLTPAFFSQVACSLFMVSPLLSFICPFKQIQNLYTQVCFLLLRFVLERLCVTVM
The note with it: protein: recombinant; tags: N-terminal GST; dsDNA, one strand shown. A digest of the protocol: as §1

A further test deals with T10, ETV2 (Homo sapiens, UniProt O00321 1-342).
T10 sequence: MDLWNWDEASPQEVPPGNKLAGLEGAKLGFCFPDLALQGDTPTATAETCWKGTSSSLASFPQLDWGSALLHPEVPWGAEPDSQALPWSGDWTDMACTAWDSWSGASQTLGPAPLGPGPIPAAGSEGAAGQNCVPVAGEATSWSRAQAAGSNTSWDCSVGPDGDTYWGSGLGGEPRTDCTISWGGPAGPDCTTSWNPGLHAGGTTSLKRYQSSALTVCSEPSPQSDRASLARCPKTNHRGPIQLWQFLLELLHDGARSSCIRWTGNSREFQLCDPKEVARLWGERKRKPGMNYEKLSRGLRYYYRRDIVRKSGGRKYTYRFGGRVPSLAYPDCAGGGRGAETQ
The note with it: protein: recombinant; tags: N-terminal GST; dsDNA, one strand shown. A digest of the protocol: as §1

The target of the next test is T11, ELF3 (Homo sapiens, UniProt P78545 1-371).
T11 sequence: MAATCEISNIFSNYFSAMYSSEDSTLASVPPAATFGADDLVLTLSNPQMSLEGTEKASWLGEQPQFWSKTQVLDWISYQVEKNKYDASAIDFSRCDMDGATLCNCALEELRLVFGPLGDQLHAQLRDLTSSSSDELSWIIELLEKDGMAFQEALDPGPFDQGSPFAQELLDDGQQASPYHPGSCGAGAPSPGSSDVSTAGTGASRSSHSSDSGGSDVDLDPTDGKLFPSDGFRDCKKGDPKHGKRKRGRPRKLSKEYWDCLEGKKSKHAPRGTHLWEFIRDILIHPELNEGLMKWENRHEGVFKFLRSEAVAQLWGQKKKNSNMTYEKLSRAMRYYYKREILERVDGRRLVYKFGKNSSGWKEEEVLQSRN
The note with it: protein: recombinant; tags: N-terminal GST; dsDNA, one strand shown. The essentials:
as §1

A further test has as its target ETV1 (Homo sapiens, UniProt P50549 1-477). The note with it: protein: recombinant; tags: N-terminal GST; dsDNA, one strand shown. The essentials:
as §1

Sequence of HSF1 (Q00613 whole entry): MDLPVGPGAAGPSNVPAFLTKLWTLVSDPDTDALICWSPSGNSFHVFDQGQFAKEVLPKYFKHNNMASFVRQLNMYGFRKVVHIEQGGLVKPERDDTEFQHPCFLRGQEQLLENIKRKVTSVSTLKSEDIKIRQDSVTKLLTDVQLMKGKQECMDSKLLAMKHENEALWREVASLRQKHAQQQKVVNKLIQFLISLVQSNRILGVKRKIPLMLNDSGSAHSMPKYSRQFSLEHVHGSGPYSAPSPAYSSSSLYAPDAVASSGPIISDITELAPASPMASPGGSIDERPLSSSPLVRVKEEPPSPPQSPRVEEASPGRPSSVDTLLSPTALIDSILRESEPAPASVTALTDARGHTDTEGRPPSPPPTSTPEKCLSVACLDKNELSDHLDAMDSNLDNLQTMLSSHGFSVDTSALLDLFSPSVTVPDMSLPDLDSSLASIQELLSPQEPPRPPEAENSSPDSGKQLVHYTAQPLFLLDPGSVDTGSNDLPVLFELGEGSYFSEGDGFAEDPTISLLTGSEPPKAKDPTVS
Sequence of ETV5 (P41161 whole entry): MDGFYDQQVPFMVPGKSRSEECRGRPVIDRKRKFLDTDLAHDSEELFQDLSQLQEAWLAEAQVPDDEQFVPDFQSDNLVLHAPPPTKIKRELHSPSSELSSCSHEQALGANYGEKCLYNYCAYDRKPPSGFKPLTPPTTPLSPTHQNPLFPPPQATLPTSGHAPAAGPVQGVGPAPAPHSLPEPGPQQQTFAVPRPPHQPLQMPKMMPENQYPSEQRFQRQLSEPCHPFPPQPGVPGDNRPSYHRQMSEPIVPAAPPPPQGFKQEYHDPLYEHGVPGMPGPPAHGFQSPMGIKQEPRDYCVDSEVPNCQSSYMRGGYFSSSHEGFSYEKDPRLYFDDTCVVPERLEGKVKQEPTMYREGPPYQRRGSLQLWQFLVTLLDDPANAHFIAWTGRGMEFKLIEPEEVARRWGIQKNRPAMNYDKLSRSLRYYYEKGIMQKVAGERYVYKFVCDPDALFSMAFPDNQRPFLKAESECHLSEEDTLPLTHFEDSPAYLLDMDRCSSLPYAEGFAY
Sequence of ELF1 (P32519 whole entry): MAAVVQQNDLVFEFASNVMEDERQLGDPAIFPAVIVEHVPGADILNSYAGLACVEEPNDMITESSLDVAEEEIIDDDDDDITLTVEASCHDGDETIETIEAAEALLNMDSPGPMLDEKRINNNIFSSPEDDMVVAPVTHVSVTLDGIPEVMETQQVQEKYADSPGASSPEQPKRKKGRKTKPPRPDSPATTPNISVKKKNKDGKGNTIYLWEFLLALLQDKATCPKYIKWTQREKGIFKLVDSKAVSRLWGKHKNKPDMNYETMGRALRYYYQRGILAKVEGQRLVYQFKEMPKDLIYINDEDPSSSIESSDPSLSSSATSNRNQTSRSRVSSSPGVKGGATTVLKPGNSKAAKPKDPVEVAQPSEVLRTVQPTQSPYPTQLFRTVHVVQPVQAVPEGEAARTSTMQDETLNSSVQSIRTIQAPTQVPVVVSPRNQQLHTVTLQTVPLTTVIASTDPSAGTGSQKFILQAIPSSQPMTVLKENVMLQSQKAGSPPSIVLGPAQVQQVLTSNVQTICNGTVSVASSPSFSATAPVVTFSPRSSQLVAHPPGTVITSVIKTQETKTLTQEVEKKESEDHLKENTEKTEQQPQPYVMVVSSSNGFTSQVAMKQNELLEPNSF
Sequence of ELF4 (Q99607 whole entry): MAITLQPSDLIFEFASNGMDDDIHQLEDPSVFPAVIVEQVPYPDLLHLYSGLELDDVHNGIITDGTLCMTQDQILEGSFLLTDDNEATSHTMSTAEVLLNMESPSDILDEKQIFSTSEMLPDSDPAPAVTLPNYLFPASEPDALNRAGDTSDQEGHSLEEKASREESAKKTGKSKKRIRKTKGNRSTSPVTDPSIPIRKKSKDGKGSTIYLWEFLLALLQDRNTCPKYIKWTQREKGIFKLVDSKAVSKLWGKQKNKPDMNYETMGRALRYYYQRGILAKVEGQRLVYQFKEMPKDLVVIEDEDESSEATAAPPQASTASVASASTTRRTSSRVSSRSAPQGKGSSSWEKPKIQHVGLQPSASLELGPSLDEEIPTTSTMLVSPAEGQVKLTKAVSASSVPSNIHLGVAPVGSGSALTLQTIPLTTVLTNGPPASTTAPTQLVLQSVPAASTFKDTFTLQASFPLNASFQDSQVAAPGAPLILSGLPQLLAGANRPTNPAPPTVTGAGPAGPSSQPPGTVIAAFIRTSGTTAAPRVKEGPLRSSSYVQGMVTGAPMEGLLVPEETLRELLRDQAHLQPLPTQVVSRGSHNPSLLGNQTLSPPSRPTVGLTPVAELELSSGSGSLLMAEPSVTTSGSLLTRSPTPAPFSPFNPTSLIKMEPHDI
Sequence of SPIB (Q01892 whole entry): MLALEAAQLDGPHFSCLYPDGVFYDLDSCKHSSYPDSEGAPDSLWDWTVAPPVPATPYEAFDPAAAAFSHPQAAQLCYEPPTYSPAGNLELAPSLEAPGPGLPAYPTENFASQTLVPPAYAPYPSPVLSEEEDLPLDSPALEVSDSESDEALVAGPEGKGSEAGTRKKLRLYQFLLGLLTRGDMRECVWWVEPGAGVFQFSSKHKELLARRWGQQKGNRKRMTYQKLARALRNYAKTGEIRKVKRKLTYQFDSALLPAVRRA
Sequence of ETV1 (P50549 whole entry): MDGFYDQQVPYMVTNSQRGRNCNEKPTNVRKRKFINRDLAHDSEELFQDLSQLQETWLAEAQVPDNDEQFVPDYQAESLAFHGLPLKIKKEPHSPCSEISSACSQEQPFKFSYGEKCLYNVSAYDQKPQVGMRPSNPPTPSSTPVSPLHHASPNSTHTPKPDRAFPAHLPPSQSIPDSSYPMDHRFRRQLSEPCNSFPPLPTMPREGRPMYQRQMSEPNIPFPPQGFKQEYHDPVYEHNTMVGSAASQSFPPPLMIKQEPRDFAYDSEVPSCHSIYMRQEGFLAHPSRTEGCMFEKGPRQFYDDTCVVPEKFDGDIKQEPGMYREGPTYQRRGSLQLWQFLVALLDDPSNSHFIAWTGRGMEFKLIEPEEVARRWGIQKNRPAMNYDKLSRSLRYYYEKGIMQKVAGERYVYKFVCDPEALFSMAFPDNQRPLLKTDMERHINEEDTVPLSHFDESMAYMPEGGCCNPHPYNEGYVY

As to GAAGAA, the binding signal with FLI1 was 1.03 fold enrichment (6-mer frequency, TF over GST control); with ELK1, 1.11 fold enrichment (6-mer frequency, TF over GST control); with GABPA, 1.14 fold enrichment (6-mer frequency, TF over GST control); in the test with ERG, 1.19 fold enrichment (6-mer frequency, TF over GST control); in the test with ELF1 it was 1.12 fold enrichment (6-mer frequency, TF over GST control); in the test with EHF it was 1.14 fold enrichment (6-mer frequency, TF over GST control). Also, the binding signal was 1.13 fold enrichment (6-mer frequency, TF over GST control) with SPI1; 1.03 fold enrichment (6-mer frequency, TF over GST control) with SPIB; 1.13 fold enrichment (6-mer frequency, TF over GST control) with ELK3; 1.08 fold enrichment (6-mer frequency, TF over GST control) with FEV; 1.16 fold enrichment (6-mer frequency, TF over GST control) with ETV5; 1.46 fold enrichment (6-mer frequency, TF over GST control) with HSF1. The binding signal in the test with SPIC is 1.18 fold enrichment (6-mer frequency, TF over GST control); in the test with ELF4 it was 1.15 fold enrichment (6-mer frequency, TF over GST control); with ELK4, 1.17 fold enrichment (6-mer frequency, TF over GST control); with ETV2, 1.2 fold enrichment (6-mer frequency, TF over GST control); with ELF3, 1.26 fold enrichment (6-mer frequency, TF over GST control); with ETV1, 1.2 fold enrichment (6-mer frequency, TF over GST control).

Source of the values: article PMC7862700, “An all-to-all approach to the identification of sequence-specific readers for epigenetic DNA modifications on cytosine”.
